Laboratory results taken from PubChem BioAssay (NCI).
This is part of a sample that, as a whole, favours compounds with a hit. Of some 83,000 tested, about 20% had one in any assay.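 Results are percent growth after 48 hours of single-concentration exposure. 100 means growth as in untreated cells, lower positive values show inhibition; negative values down to -100 show cell death.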 Values without a mark were called inactive. Calls of active or inactive are those of the source. Rule for the calls: active = growth percent below 10; inactive = the rest.

Each compound was assayed on HL-60(TB) leukemia (assay: NCI-60 one-dose screen, 48 h (100 = growth as untreated, 0 = no growth, -100 = all killed)). Conditions: 10 µM unless noted.
`C=C1C(=O)O[C@@H]2C[C@@H](C)[C@H](OC)CC(=O)[C@](C)(OC(C)=O)C[C@H](OC(=O)/C(C)=C\C)[C@@H]12` gave a growth of 69.3%.
In the case of `COc1cc(OC)c(S(N)(=O)=O)cc1C(=O)/C=C/c1ccc(Cl)cc1`, the growth was -9% (active).
Work on `C#CCOc1ccc(C(Nc2ccc(OC)cc2)c2nnnn2C2CCCCC2)cc1` (stereo not given) yielded a growth of 84.7%.
`CC(=O)C1=NN(c2ccc(Cl)cc2)C(=O)CN1C` gave a growth of 105%.
In the case of `[Cl][Ru].c1ccc(-c2cc(-c3ccccn3)nc(-c3ccccn3)c2)cc1.c1ccc(-c2ccnc3c2ccc2c(-c4ccccc4)ccnc23)cc1`, the growth was -29.2% (active).
`O=C(Nc1ccccc1)Nc1nc2ccc([N+](=O)[O-])cc2[nH]1` gave a growth of 70.2%.
For `CC(C)NC(=O)c1cc(-c2ccc(NC(=O)Nc3ccc(N4CCOCC4)c(C(F)(F)F)c3)cc2)nc2cccnc12`, the growth was 12.6%.
For `c1ccc(-c2cn3c(-c4c[nH]c5ccccc45)csc3n2)cc1`, the growth was 56%.
Work on `COC(=O)CCSC1=C(C)C(=O)c2ccccc2C1=O` yielded a growth of 34.9%.
For `CCN(CC)S(=O)(=O)c1ccc(-c2nc(C(Cl)Cl)nc3cc(C)nn23)cc1`, the growth was -9.17% (active).
`N#C/C(=C\c1ccc(-c2ccc(F)cc2)o1)C(=O)Nc1ncc(Cc2ccc(Cl)cc2Cl)s1` was tested, and the growth was 22.5%.
With `NC(=O)c1c(NC(=O)c2ccc(C(F)(F)F)cc2)sc2c1CCC(=O)C2` the growth was 6.39% (active).
Work on `O=C(CSc1nnc(-c2cccs2)n1-c1ccccc1)Nc1ccccc1F` yielded a growth of 66.3%.
`CC(C)[C@H]1c2[nH]c3ccccc3c2C[C@H]2C(=O)N(CCCCCCC(=O)NO)CC(=O)N12` was tested, and the growth was 96.1%.
Compound `Cc1occc1-c1nc2s/c(=C\c3cn(-c4ccccc4)nc3-c3ccccc3)c(=O)n2n1` has a growth of 102%.
`CCN(CC)CCN1C(=O)c2c(c3c4cc(Br)ccc4[nH]c3c3ccc4ccccc4c23)C1=O` was tested, and the growth was -35% (active).
Work on `CC1=C(C)C(=O)C(Nc2cccc(C)c2)=C(Br)C1=O` yielded a growth of 37%.
`C#Cc1nc(C(=O)NCCC(=O)Nc2ccc(NC(=O)c3ccc(/C=C/C(=O)c4nccn4C)cc3)cc2)cs1` showed a growth of 12.2%.
In the case of `COc1ccc(-c2c(C(N)=O)c(N)n(Cc3nc4ccccc4[nH]3)c(=O)c2C#N)c(OC)c1`, the growth was 106%.
With `CS(=O)c1nccc(-c2c(-c3ccc(F)c(OCCc4ccc(F)cc4)c3)nc3sccn23)n1` (stereo not given) the growth was -13.4% (active).
For `CCN1C(=O)N(CC)C2SC(N/N=C/C=C/c3ccccc3OC)=NC21` (stereo not given), the growth was -9.85% (active).
For `CCN(CC)c1ccc(NC2=C(Cl)C(=O)c3nc(C)ccc3C2=O)cc1`, the growth was -34.6% (active).
For `Cc1ccc(-n2cc(/C=N/NC(=O)c3ccncc3)c(-c3ccc(S(C)(=O)=O)cc3)n2)cc1`, the growth was 76.4%.
`CCc1cccc2c3c(sc12)C(c1ccc(F)cc1)C(C#N)=C(/N=C/c1ccc(Cl)cc1)O3` (stereo not given) was tested, and the growth was 7.08% (active).
`CCCCCc1ccc(S(=O)(=O)Nc2cc(-c3csc(NC(=O)CN4CCN(CCO)CC4)n3)ccc2OC)cc1` was tested, and the growth was -40.5% (active).
`C#C[C@]1(O)CC[C@H]2[C@@H]3CC=C4c5sc(NCc6ccccc6)nc5CC[C@]4(C)[C@H]3CC[C@@]21C` showed a growth of 24%.
In the case of `O=S(=O)(NCCCNc1nccc(-n2cnc3ccccc32)n1)c1ccc(C(F)(F)F)cc1`, the growth was 101%.
With `Cc1[nH]c(C(=O)Nc2ccc(C(N)=O)cc2N2CCOC(C)C2)c(Cl)c1Cl` (stereo not given) the growth was 98.1%.
For `C[C@@H]1C[C@H]2C(=O)OCC(NC(=O)[C@H](Cc3cc(F)cc(F)c3)NC(=O)Nc3ccc(Cl)cc3F)C(=O)N3CCC[C@H]3C(=O)N3CCCC[C@H]3C(=O)N[C@@H](C)C(=O)N2C1` (stereo not given in full), the growth was 6.2% (active).
Work on `CS(=O)(=O)c1ccc(/C(=N/N=C(N)N)c2ccc(Cl)cc2)cc1` yielded a growth of 80%.
For `CCn1c(SCC(=O)Nc2cccc(C(=O)/C=C/c3cc(OC)c(OC)c(OC)c3)c2)nc2ccccc2c1=O`, the growth was 48%.
Work on `N#Cc1c(-c2cccs2)cc(-c2cnccn2)nc1SCC(=O)Nc1ccc(Br)cc1` yielded a growth of 107%.
`O=[N+]([O-])c1ccc(O)c2ncccc12` was tested, and the growth was -5.62% (active).
`CC(=O)OC[C@@]12Oc3c(cccc3-c3ccc(O)c4c3O[C@]3(COC(C)=O)C(=C4O)C(=O)C[C@H](C)[C@@H]3OC(C)=O)C(O)=C1C(=O)C[C@H](C)[C@@H]2OC(C)=O` was tested, and the growth was -46.3% (active).
`COc1c(N2CC3CCCNC3C2)c(F)cc2c(=O)c(C(=O)N/N=C/c3c[nH]c4ccccc34)cn(C3CC3)c12` (stereo not given) was tested, and the growth was 94.4%.
In the case of `O=C(/C=C/c1ccccc1)c1cccc(O)c1`, the growth was 87.5%.
`COc1ccccc1Cn1cc(C#N)c(N)c1C(=O)c1ccc(Br)cc1` gave a growth of 92.8%.
`CN1CCC(n2cc(Nc3ncc4c(=O)n(-c5c(Cl)cccc5Cl)cc(Br)c4n3)cn2)CC1` was tested, and the growth was -13.8% (active).
`COc1ccc(-c2nc(SCC(C)C)nc(N/N=C\c3cccc([N+](=O)[O-])c3)c2C#N)cc1` showed a growth of 85.1%.
`Nc1nc(N)c2c(n1)NC(c1ccc(Cl)cc1)CC(c1ccc(Nc3nc(NCCO)nc(N4CCOCC4)n3)cc1)=N2` (stereo not given) was tested, and the growth was 27%.
